In the supplement of paper PMC6992640:
± gives the standard deviation of the averaged measurements.
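Further: PDX cells carrying CMV promoter-driven luciferase, viability read as total photon flux per second by IVIS imaging following D-luciferin, vehicle control 0.1% DMSO.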

Each molecule was assayed on WHIM2 (cells of a triple-negative basal-like breast cancer xenograft) (assay: cell viability (% of vehicle); higher = less cytotoxic). Details: 10 µM; 72 h.
CC(=O)O[C@@]12CO[C@@H]1C[C@H](O)[C@@]1(C)C(=O)[C@H](O)C3=C(C)[C@@H](OC(=O)[C@H](O)[C@@H](NC(=O)OC(C)(C)C)c4ccccc4)C[C@@](O)([C@@H](OC(=O)c4ccccc4)[C@H]21)C3(C)C [Docetaxel] showed a cell viability of 96.3 ± 7.4.
For O=C(Oc1ccccc1C(=O)O)c1ccccc1O [Sasapyrine], the cell viability was 123 ± 24.
CCCNS(=O)(=O)Nc1ncnc(OCCOc2ncc(Br)cn2)c1-c1ccc(Br)cc1 [Macitentan] was tested, and the cell viability was 77.1 ± 37.
Work on CCCCCCCCCC(=O)NC(Cc1c[nH]c2ccccc12)C(=O)NC(CC(N)=O)C(=O)NC(CC(=O)O)C(=O)NC1C(=O)NCC(=O)NC(CCCN)C(=O)NC(CC(=O)O)C(=O)NC(C)C(=O)NC(CC(=O)O)C(=O)NCC(=O)NC(CO)C(=O)NC(C(C)CC(=O)O)C(=O)NC(CC(=O)c2ccccc2N)C(=O)OC1C (stereo not drawn) [Daptomycin] yielded a cell viability of 103 ± 28.
COc1nc(C)nc(Cl)c1NC1=NCCN1 [Moxonidine] was tested, and the cell viability was 116 ± 12.
In the case of NCCCCC(NC(CCc1ccccc1)C(=O)O)C(=O)N1CCCC1C(=O)O.O.O (stereo not drawn) [Lisinopril dihydrate], the cell viability is reported as 94 ± 22.

What follows are molecules tested on WHIM30 (cells of a triple-negative basal-like breast cancer xenograft) in the same assay as above. Details: 10 µM; 72 h.
Work on CC1COc2c(N3CCN(C)CC3)c(F)cc3c(=O)c(C(=O)O)cn1c23 (stereo not drawn) [Ofloxacin] yielded a cell viability of 159 ± 11.
Work on Cc1cc(Nc2cc(N3CCN(C)CC3)nc(Sc3ccc(NC(=O)C4CC4)cc3)n2)n[nH]1 [VX-680 (MK-0457,Tozasertib)] yielded a cell viability of 142 ± 14.
O=C([O-])P(=O)([O-])[O-].[Na+].[Na+].[Na+] [Foscarnet Sodium] showed a cell viability of 126 ± 2.2.
Work on Cc1onc(-c2ccccc2Cl)c1C(=O)NC1C(=O)N2C1SC(C)(C)C2C(=O)[O-].O.[Na+] (stereo not drawn) [Cloxacillin Sodium] yielded a cell viability of 199 ± 20.
In the case of CN1CCC(OC(c2ccccc2)c2ccccc2)CC1.Cl [Diphenylpyraline HCl], the cell viability is reported as 107 ± 14.
COc1cc(OC)c(C(=O)CCCN2CCCC2)c(OC)c1.Cl [Buflomedil HCl] gave a cell viability of 134 ± 2.4.
CC(C)(O)c1ccccc1CCC(SCC1(CC(=O)[O-])CC1)c1cccc(C=Cc2ccc3ccc(Cl)cc3n2)c1.[Na+] (stereo not drawn) [Montelukast Sodium] was tested, and the cell viability was 156.57 ± 0.11.
For CC(=O)Oc1ccccc1C(=O)O [Aspirin (Acetylsalicylic acid)], the cell viability was 160 ± 23.
CCN(CCCc1ccccc1)CCCc1ccccc1.O=C(O)CC(O)(CC(=O)O)C(=O)O [Alverine Citrate] showed a cell viability of 102 ± 15.
With CC#CCn1c(N2CCCC(N)C2)nc2c1c(=O)n(Cc1nc(C)c3ccccc3n1)c(=O)n2C (stereo not drawn) [Linagliptin (BI-1356)] the cell viability was 167 ± 7.3.
Molecule Cc1cc2c(s1)=Nc1ccccc1NC=2N1CCN(C)CC1 [Olanzapine] has a cell viability of 107 ± 16.
CC1(O)CC(c2nc(-c3ccc4ccc(-c5ccccc5)nc4c3)c3c(N)nccn23)C1 (stereo not drawn) [Linsitinib] was tested, and the cell viability was 126 ± 12.
With Cc1cn(C2CC(O)C(CO)O2)c(=O)[nH]c1=O (stereo not drawn) [Telbivudine] the cell viability was 124 ± 24.
For Nc1ncnc2c1ncn2C1OC(CO)C(O)C1O (stereo not drawn) [Adenosine], the cell viability was 124 ± 16.
In the case of CC(=O)[C@@]1(O)CC[C@H]2[C@@H]3CCC4=CC(=O)CCC4=C3[C@@H](c3ccc(N(C)C)cc3)C[C@@]21C [Ulipristal], the cell viability is reported as 142 ± 1.3.
Cc1c(OCC(F)(F)F)ccnc1CS(=O)c1nc2ccccc2[nH]1 (stereo not drawn) [Dexlansoprazole] gave a cell viability of 186 ± 9.4.
With c1cc(CN2CCCNCCNCCCNCC2)ccc1CN1CCCNCCNCCCNCC1 [Plerixafor (AMD3100)] the cell viability was 110 ± 12.
Molecule COS(=O)(=O)[O-].C[N+]1(C)CCC(=C(c2ccccc2)c2ccccc2)CC1 [Diphemanil Methylsulfate] has a cell viability of 161.9 ± 0.26.
With CC(O)C1C(=O)N2C(C(=O)OCOC(=O)C(C)(C)C)=C(SC3CN(C4=NCCS4)C3)C(C)C12 (stereo not drawn) [Tebipenempivoxil] the cell viability was 133 ± 17.
Work on O=C(NC(CO)C(O)c1ccc([N+](=O)[O-])cc1)C(Cl)Cl (stereo not drawn) [Chloramphenicol] yielded a cell viability of 100 ± 18.
Cc1ccc(Nc2nccc(N(C)c3ccc4c(C)n(C)nc4c3)n2)cc1S(N)(=O)=O.Cl was tested, and the cell viability was 144 ± 6.
NC(=O)N1CCC(CC(=O)N2CCC(C3c4ncc(Br)cc4CCc4cc(Cl)cc(Br)c43)CC2)CC1 (stereo not drawn) [Lonafarnib] was tested, and the cell viability was 115 ± 7.2.
Molecule CC(C)OC(=O)OCOP(=O)(COC(C)Cn1cnc2c(N)ncnc21)OCOC(=O)OC(C)C.O=C(O)C=CC(=O)O (stereo not drawn) [Tenofovir Disoproxil Fumarate] has a cell viability of 136 ± 10.
With CC1(C)SC2C(NC(=O)C(C(=O)[O-])c3ccccc3)C(=O)N2C1C(=O)[O-].[Na+].[Na+] (stereo not drawn) [Carbenicillin, Disodium Salt] the cell viability was 115 ± 2.
CC1C(=O)OC2CC34C5CC(C(C)(C)C)C36C(OC(=O)C6O)OC4(C(=O)O5)C21O (stereo not drawn) [Ginkgolide A] showed a cell viability of 91.5 ± 9.4.
For CNS(=O)(=O)Cc1ccc2[nH]cc(CCN(C)C)c2c1 [Sumatriptan], the cell viability was 110 ± 19.
Nc1nc(=O)c2c([nH]1)NCC(CNc1ccc(C(=O)NC(CCC(=O)[O-])C(=O)[O-])cc1)N2C=O.O.O.O.O.O.[Ca+2] (stereo not drawn) [Leucovorin Calcium] showed a cell viability of 156 ± 29.
Work on Nc1nc(Cl)nc2c1ncn2C1OC(CO)C(O)C1F (stereo not drawn) [Clofarabine] yielded a cell viability of 128.5 ± 0.14.
Molecule Cc1cc(C2CCCCC2)n(O)c(=O)c1 [Ciclopirox] has a cell viability of 94.5 ± 12.
In the case of NC(=O)C(CCC(F)(F)F)N(Cc1ccc(-c2ncon2)cc1F)S(=O)(=O)c1ccc(Cl)cc1 (stereo not drawn), the cell viability is reported as 124 ± 13.
CC(=O)O[C@@]12CO[C@@H]1C[C@H](O)[C@@]1(C)C(=O)[C@H](O)C3=C(C)[C@@H](OC(=O)[C@H](O)[C@@H](NC(=O)OC(C)(C)C)c4ccccc4)C[C@@](O)([C@@H](OC(=O)c4ccccc4)[C@H]21)C3(C)C [Docetaxel] gave a cell viability of 134 ± 5.3.
O=C(Oc1ccccc1C(=O)O)c1ccccc1O [Sasapyrine] gave a cell viability of 142 ± 7.2.
Work on CCCNS(=O)(=O)Nc1ncnc(OCCOc2ncc(Br)cn2)c1-c1ccc(Br)cc1 [Macitentan] yielded a cell viability of 101.4 ± 0.41.
For CCCCCCCCCC(=O)NC(Cc1c[nH]c2ccccc12)C(=O)NC(CC(N)=O)C(=O)NC(CC(=O)O)C(=O)NC1C(=O)NCC(=O)NC(CCCN)C(=O)NC(CC(=O)O)C(=O)NC(C)C(=O)NC(CC(=O)O)C(=O)NCC(=O)NC(CO)C(=O)NC(C(C)CC(=O)O)C(=O)NC(CC(=O)c2ccccc2N)C(=O)OC1C (stereo not drawn) [Daptomycin], the cell viability was 162 ± 40.
COc1nc(C)nc(Cl)c1NC1=NCCN1 [Moxonidine] was tested, and the cell viability was 118 ± 8.7.
Molecule NCCCCC(NC(CCc1ccccc1)C(=O)O)C(=O)N1CCCC1C(=O)O.O.O (stereo not drawn) [Lisinopril dihydrate] has a cell viability of 150 ± 8.1.
Cc1cc(C2CCCCC2)n(O)c(=O)c1.NCCO [Ciclopirox ethanolamine] gave a cell viability of 86.4 ± 7.
